target: EIF3F (UniProt O00303); experiment: log2 ratio of Biotin-Ahx-Ub-VS probe labelling (fragment/DMSO); higher = less target engagement (more negative = stronger competition), active = hit call of the paper (q ≤ 0.05, log2 ratio ≤ -1); conditions: compound concentration: 200 uM; treatment time: 3 h
Outline: (§1)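 Each value is an average log2 ratio of fragment to vehicle, tested by unpaired t-test. The underlying Spectronaut label-free quantities were global-median-normalised, and only proteins with ≥2 unique peptides were included. Triplicate HEK293T lysate samples (495 µg) were exposed to fragment at 200 µM or vehicle for 3 h, then to Biotin-Ahx-Ub-VS at 0.5 µM final for 1 h, before NeutrAvidin enrichment of labelled DUBs, LysC and trypsin digestion, and diaPASEF LC-MS/MS.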

EIF3F, sequence (O00303 whole entry, the tested form may be a part): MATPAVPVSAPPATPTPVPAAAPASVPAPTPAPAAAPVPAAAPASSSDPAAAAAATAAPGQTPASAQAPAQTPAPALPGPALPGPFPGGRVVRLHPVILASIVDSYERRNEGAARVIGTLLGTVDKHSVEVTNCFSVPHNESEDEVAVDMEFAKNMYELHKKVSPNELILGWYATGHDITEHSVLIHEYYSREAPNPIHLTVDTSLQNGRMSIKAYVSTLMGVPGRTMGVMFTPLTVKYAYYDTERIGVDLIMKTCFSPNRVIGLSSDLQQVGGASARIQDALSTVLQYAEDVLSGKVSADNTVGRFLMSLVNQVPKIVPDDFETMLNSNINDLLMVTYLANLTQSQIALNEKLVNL

log2 ratio of Biotin-Ahx-Ub-VS probe labelling, inactive:
Cl.O=C(CCl)N1CCC(n2nc3ccccc3n2)CC1 -0.315
Cc1cccc(C)c1NC(=O)CCl -0.276
CCN(C(=O)CCl)C1CCS(=O)(=O)C1 (stereo not given) -0.357
Cl.O=C(CCl)N[C@H]1C[C@@H](n2cccn2)C1 -0.862
Cc1ccc2nnc(CNC(=O)CCl)n2c1 -0.17
O=C(CCl)Nc1ccc(N2CCCC2=O)cc1 -0.125
Cl.O=C(CCl)NCc1ccnc(Oc2ccccc2F)c1 -0.072
O=C(CCl)N1CCC(S(=O)(=O)c2ccc(F)cc2)CC1 -0.133
Cl.O=C(CCl)N1CCn2ncc(O)c2C1 -0.296
Cc1cccc(NC(=O)CCl)c1C -0.272
CCN(C(=O)CCl)C1CCCCC1 -0.141
O=C(CCl)NC1(c2ccc3c(c2)OCCO3)CCCC1 -0.19
O=C(CCl)N1CCN(C(=O)Nc2ccccc2)CC1 0.181
O=C(CCl)NC(Cn1ccccc1=O)c1ccccc1 (stereo not given) 0.0892
CC1CCc2onc(CNC(=O)CCl)c2C1 (stereo not given) -0.165
O=C(CCl)N1CCCCCC1c1ncon1 (stereo not given) 0.0211
Cc1cccc(N(CCC#N)C(=O)CCl)c1C -0.0896
O=C(CCl)Nc1ccccc1C(F)(F)F -0.519
Cc1ccccc1OCC(=O)N1CCN(C(=O)CCl)CC1 -0.317
CN(C)C(=O)c1ccc(CNC(=O)CCl)cc1 0.137
Cl.Cn1cnc2cc(CNC(=O)CCl)ccc21 -0.304
N#Cc1ccc(CNC(=O)CCl)cc1 -0.0324
Cc1nc(CN2CCCN(C(=O)CCl)CC2)no1.Cl -0.233
Cc1ccc(C)c(NC(=O)CCl)c1 -0.246
Cc1cc(CC(C)NC(=O)CCl)n[nH]1 (stereo not given) -0.138
O=C(CCl)N1CCCN(C(=O)c2ccc(Cl)cc2)CC1 -0.31
Cl.O=C(CCl)NCCN1CCc2ccccc21 -0.106
CC1(NC(=O)CCl)CCS(=O)(=O)C1 (stereo not given) -0.345
N#Cc1ccc(Cl)cc1NC(=O)CCl -0.13
O=C(CCl)N1CCCC1c1ccsc1 (stereo not given) 0.0507
O=C(CCl)NCc1ccc(N2CCOCC2)nc1 -0.156
O=C(CCl)NCc1cccc(F)c1 -0.186
COc1ccccc1C(C)NC(=O)CCl (stereo not given) -0.185
COc1ccc(Cl)cc1NC(=O)CCl -0.594
O=C(CCl)N1CCC(c2nc3ccccc3o2)CC1 -0.00792

target: EIF3H (UniProt O15372); experiment: as above; conditions: compound concentration: 200 uM; treatment time: 3 h
Sequence (O15372 whole entry): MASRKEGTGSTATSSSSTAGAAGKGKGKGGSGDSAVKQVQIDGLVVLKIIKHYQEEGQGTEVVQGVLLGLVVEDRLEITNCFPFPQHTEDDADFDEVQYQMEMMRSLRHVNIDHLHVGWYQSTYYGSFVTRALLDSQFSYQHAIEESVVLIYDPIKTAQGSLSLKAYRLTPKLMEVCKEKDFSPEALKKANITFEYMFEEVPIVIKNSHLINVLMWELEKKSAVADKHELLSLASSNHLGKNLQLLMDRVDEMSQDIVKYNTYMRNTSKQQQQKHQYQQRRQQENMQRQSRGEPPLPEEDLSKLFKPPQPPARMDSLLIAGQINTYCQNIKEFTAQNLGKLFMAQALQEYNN
Outline: as §1

log2 ratio of Biotin-Ahx-Ub-VS probe labelling, inactive:
Cl.O=C(CCl)N1CCC(n2nc3ccccc3n2)CC1 -0.151
Cc1cccc(C)c1NC(=O)CCl 0.122
CCN(C(=O)CCl)C1CCS(=O)(=O)C1 (stereo not given) 0.227
Cl.O=C(CCl)N[C@H]1C[C@@H](n2cccn2)C1 0.149
Cc1ccc2nnc(CNC(=O)CCl)n2c1 0.00833
O=C(CCl)Nc1ccc(N2CCCC2=O)cc1 0.315
Cl.O=C(CCl)NCc1ccnc(Oc2ccccc2F)c1 -0.589
O=C(CCl)N1CCC(S(=O)(=O)c2ccc(F)cc2)CC1 0.256
Cl.O=C(CCl)N1CCn2ncc(O)c2C1 0.21
Cc1cccc(NC(=O)CCl)c1C 0.00998
CCN(C(=O)CCl)C1CCCCC1 0.022
O=C(CCl)NC1(c2ccc3c(c2)OCCO3)CCCC1 -0.051
O=C(CCl)N1CCN(C(=O)Nc2ccccc2)CC1 0.232
O=C(CCl)NC(Cn1ccccc1=O)c1ccccc1 (stereo not given) -0.0521
CC1CCc2onc(CNC(=O)CCl)c2C1 (stereo not given) -0.00651
O=C(CCl)N1CCCCCC1c1ncon1 (stereo not given) 0.132
Cc1cccc(N(CCC#N)C(=O)CCl)c1C 0.111
O=C(CCl)Nc1ccccc1C(F)(F)F 0.185
Cc1ccccc1OCC(=O)N1CCN(C(=O)CCl)CC1 0.19
CN(C)C(=O)c1ccc(CNC(=O)CCl)cc1 0.092
Cl.Cn1cnc2cc(CNC(=O)CCl)ccc21 0.311
N#Cc1ccc(CNC(=O)CCl)cc1 0.142
Cc1nc(CN2CCCN(C(=O)CCl)CC2)no1.Cl 0.122
Cc1ccc(C)c(NC(=O)CCl)c1 0.0185
Cc1cc(CC(C)NC(=O)CCl)n[nH]1 (stereo not given) -0.131
O=C(CCl)N1CCCN(C(=O)c2ccc(Cl)cc2)CC1 0.393
Cl.O=C(CCl)NCCN1CCc2ccccc21 0.469
CC1(NC(=O)CCl)CCS(=O)(=O)C1 (stereo not given) 0.186
N#Cc1ccc(Cl)cc1NC(=O)CCl 0.269
O=C(CCl)N1CCCC1c1ccsc1 (stereo not given) 0.2
O=C(CCl)NCc1ccc(N2CCOCC2)nc1 0.183
O=C(CCl)NCc1cccc(F)c1 0.138
COc1ccccc1C(C)NC(=O)CCl (stereo not given) -0.0831
COc1ccc(Cl)cc1NC(=O)CCl 0.0551
O=C(CCl)N1CCC(c2nc3ccccc3o2)CC1 0.264

Source: the supplement of paper PMC11732987, “Enantioselective OTUD7B fragment discovery through chemoproteomics screening and high-throughput optimisation” (Communications Chemistry, 2025)
